From ChEMBL document CHEMBL1961873, “Compounds: GSK PKIS; Assays: Nanosyn kinase panel” (2012)
Values joined by “and” are separate entries in the source; they are usually repeats but may differ in a detail not shown here. Equal values may be shown once.

target: MAP/microtubule affinity-regulating kinase 3 (Homo sapiens) (UniProt P27448); settings: at 1 µM;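 also: reported values are averaged percent inhibition of MARK3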
Sequence (P27448 whole entry, looked up): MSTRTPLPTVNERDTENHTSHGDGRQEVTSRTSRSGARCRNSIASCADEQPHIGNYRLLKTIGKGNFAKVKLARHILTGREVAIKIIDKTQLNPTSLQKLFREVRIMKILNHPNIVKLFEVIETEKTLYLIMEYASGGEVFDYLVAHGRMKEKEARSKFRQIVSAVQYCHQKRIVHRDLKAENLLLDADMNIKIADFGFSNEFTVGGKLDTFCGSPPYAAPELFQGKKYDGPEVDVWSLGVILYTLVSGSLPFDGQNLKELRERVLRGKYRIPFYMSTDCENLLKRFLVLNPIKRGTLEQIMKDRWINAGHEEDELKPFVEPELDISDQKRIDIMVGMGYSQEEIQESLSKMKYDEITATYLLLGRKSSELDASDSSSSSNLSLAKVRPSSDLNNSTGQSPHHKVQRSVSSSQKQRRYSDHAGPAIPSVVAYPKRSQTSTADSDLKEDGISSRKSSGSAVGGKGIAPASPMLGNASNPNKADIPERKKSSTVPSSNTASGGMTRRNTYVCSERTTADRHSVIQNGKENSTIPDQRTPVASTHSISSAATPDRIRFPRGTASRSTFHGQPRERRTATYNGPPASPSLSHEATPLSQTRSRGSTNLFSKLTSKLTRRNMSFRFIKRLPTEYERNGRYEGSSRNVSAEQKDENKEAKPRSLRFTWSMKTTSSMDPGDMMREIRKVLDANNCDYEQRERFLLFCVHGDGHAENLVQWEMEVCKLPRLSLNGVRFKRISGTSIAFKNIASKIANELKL

Row | Structure (SMILES) | inhibition
1 | Cc1c2ccc(N(C)c3ccnc(Nc4cccc(S(N)(=O)=O)c4)n3)cc2nn1C | 5.76%
2 | Cc1ccc(-c2cc3c(NC(=O)C4CC4)ncnc3o2)cc1 | 7.2%
3 | CN(C)CCNC(=O)Nc1ccc(N(C)c2ccnc(Nc3ccc(CS(C)(=O)=O)cc3)n2)cc1 | 6.62%
4 | CCS(=O)(=O)c1ccc(OC)c(Nc2ncc(-c3cccc(F)c3)o2)c1 | 2.56%
5 | CC(C)c1ccc(-c2cc(-c3c[nH]nc3-c3ccccn3)ccn2)cc1 | 0.71%
6 | c1ccc(-c2n[nH]cc2-c2ccnc(-c3ccc(OCCn4ccnc4)cc3)c2)nc1 | 6.87%
7 | COc1ccc(Nc2ncc(-c3ccccc3)o2)cc1OC | 26.7%
8 | Cc1cc(O)cc(C)c1/C=C/c1cncc(C(N)=O)c1 | 3.59%
9 | CC1=C(C(=O)Nc2ccc3[nH]nc(C)c3c2)C(c2ccc(C(F)(F)F)cc2)CC(=O)N1 (configuration not stated) | 5.26%
10 | NS(=O)(=O)c1cccc(N/C=C2\C(=O)Nc3ccccc32)c1 | 17%
11 | Fc1ccc(Nc2nccc(-c3c(-c4ccc(C(F)(F)F)cc4)nn4ncccc34)n2)cc1F | 3.91%
12 | COc1cc2c(cc1Nc1nc(Nc3cccc(F)c3C(N)=O)c3cc[nH]c3n1)N(C(=O)CN1CCN(C(C)C)CC1)CC2 | 3.29%
13 | O=C(O[C@H]1CN[C@H](C#Cc2cc3ncnc(Nc4ccc5c(ccn5Cc5cc(F)ccc5F)c4)c3s2)C1)N1CCOCC1 | 1.49%
14 | CCN1CCC(C(=O)Nc2n[nH]c3nnc(-c4cccc(F)c4F)cc23)CC1 | 1.76%
15 | N#Cc1cccc(Nc2ncc(-c3ccccc3)o2)c1 | 7.34%
16 | CS(=O)(=O)CCNCc1ccoc1-c1ccc2ncnc(Nc3ccc(OCc4ccccc4)cc3)c2c1 | -1.52%

Row | Structure (SMILES) | inhibition
17 | COc1cccc(-n2ncc3c(N/N=C/c4ccc(C(=O)NCCN(C)C)cc4)ncnc32)c1 | 18.4%
18 | COc1cc(N2CCN(C(C)C)CC2)ccc1Nc1nc(Nc2cccc3ncccc23)c2cc[nH]c2n1 | 3.2%
19 | NS(=O)(=O)c1ccc(N/N=C2\C(=O)Nc3ccc(C(=O)NCc4ccncc4)cc32)cc1 | 34.4%
20 | CCn1c(-c2nonc2N)nc2cncc(C(=O)NCCNC)c21 | 16.6%
21 | COC(=O)Nc1nc2cc(Oc3ccc(NC(=O)Nc4ccccc4)cc3)ccc2[nH]1 | 2.58%
22 | COc1cc(Nc2ncc(-c3ccccc3)o2)cc(OC)c1 | 2.48%
23 | COc1ccc(-c2nn3ncccc3c2-c2ccnc(Nc3ccc(F)c(F)c3)n2)cc1 | 10.5%
24 | COc1c(C(N)=O)cc(-c2ccc(Cl)cc2)cc1-c1ccc(S(N)(=O)=O)cc1 | 2.07%
25 | Nc1ncnc2occ(-c3ccc(NC(=O)Nc4cc(C(F)(F)F)ccc4F)cc3)c12 | 2.97% and -0.26%
26 | CC1=C(C(=O)Nc2ccc3[nH]ncc3c2)C(c2ccc(F)cc2)N=C(c2ccc(C(F)(F)F)nc2)N1 (configuration not stated) | 1.71%
27 | CN1CCN(Cc2ccc(-c3cc4ncnc(Nc5ccc(OCc6cccc(F)c6)c(Cl)c5)c4s3)o2)CC1 | 2.84% and 0.44%
28 | N#Cc1ccc2c(-c3ccnc(NC4CC4)n3)c(-c3ccc(F)cc3)nn2c1 | 0.43%
29 | CNC(=O)c1ncccc1Nc1nc(Nc2cc3c(cc2OC)CCCN3C(=O)CN(C)C)nc2[nH]ccc12 | 3.77%
30 | Nc1nccc(-c2c(-c3ccc(F)cc3)ncn2C2CCNCC2)n1 | 0.65% and -2.22%
31 | c1cnn2ncc(-c3ccnc(NCCCN4CCOCC4)n3)c2c1 | -0.34%

target: T1, MAP/microtubule affinity-regulating kinase 4 (Homo sapiens) (UniProt Q96L34); settings: at 0.1 µM;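 also: values are averaged percent inhibition of MARK4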
T1 sequence (whole entry): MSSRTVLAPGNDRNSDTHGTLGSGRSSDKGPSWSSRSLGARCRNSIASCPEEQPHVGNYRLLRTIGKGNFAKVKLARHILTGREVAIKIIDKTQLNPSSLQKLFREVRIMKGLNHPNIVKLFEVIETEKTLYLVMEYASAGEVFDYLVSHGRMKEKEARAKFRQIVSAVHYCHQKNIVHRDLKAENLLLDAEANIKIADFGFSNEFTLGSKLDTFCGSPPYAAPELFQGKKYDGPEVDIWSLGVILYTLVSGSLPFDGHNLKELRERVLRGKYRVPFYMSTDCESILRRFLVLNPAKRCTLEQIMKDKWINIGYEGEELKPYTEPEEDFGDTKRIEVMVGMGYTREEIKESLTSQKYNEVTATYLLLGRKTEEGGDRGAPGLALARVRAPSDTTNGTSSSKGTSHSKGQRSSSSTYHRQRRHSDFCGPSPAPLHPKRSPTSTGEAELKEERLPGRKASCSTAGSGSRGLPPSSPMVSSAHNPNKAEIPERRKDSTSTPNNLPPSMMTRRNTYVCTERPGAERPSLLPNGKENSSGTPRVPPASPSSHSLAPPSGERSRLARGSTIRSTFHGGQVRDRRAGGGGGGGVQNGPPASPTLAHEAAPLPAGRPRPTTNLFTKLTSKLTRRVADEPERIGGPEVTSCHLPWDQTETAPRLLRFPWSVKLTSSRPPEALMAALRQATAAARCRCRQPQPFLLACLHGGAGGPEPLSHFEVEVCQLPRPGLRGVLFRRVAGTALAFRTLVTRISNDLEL

Row | Structure (SMILES) | inhibition
32 | Cc1c2ccc(N(C)c3ccnc(Nc4cccc(S(N)(=O)=O)c4)n3)cc2nn1C | 2.63%
33 | Cc1ccc(-c2cc3c(NC(=O)C4CC4)ncnc3o2)cc1 | 1.77%
34 | CN(C)CCNC(=O)Nc1ccc(N(C)c2ccnc(Nc3ccc(CS(C)(=O)=O)cc3)n2)cc1 | 1.9%
35 | CCS(=O)(=O)c1ccc(OC)c(Nc2ncc(-c3cccc(F)c3)o2)c1 | 2.11%
36 | CC(C)c1ccc(-c2cc(-c3c[nH]nc3-c3ccccn3)ccn2)cc1 | -0.28%
37 | c1ccc(-c2n[nH]cc2-c2ccnc(-c3ccc(OCCn4ccnc4)cc3)c2)nc1 | 1.49%
38 | COc1ccc(Nc2ncc(-c3ccccc3)o2)cc1OC | 2.3%
39 | Cc1cc(O)cc(C)c1/C=C/c1cncc(C(N)=O)c1 | 0.98%
40 | CC1=C(C(=O)Nc2ccc3[nH]nc(C)c3c2)C(c2ccc(C(F)(F)F)cc2)CC(=O)N1 (configuration not stated) | -0.05%
41 | NS(=O)(=O)c1cccc(N/C=C2\C(=O)Nc3ccccc32)c1 | 4.17%
42 | Fc1ccc(Nc2nccc(-c3c(-c4ccc(C(F)(F)F)cc4)nn4ncccc34)n2)cc1F | 1.29%
43 | COc1cc2c(cc1Nc1nc(Nc3cccc(F)c3C(N)=O)c3cc[nH]c3n1)N(C(=O)CN1CCN(C(C)C)CC1)CC2 | 0.59%
44 | O=C(O[C@H]1CN[C@H](C#Cc2cc3ncnc(Nc4ccc5c(ccn5Cc5cc(F)ccc5F)c4)c3s2)C1)N1CCOCC1 | 2.82%
45 | CCN1CCC(C(=O)Nc2n[nH]c3nnc(-c4cccc(F)c4F)cc23)CC1 | 0.44%
46 | N#Cc1cccc(Nc2ncc(-c3ccccc3)o2)c1 | -0.09%
47 | CS(=O)(=O)CCNCc1ccoc1-c1ccc2ncnc(Nc3ccc(OCc4ccccc4)cc3)c2c1 | -0.56%

Row | Structure (SMILES) | inhibition
48 | COc1cccc(-n2ncc3c(N/N=C/c4ccc(C(=O)NCCN(C)C)cc4)ncnc32)c1 | 2.02%
49 | COc1cc(N2CCN(C(C)C)CC2)ccc1Nc1nc(Nc2cccc3ncccc23)c2cc[nH]c2n1 | 0.47%
50 | NS(=O)(=O)c1ccc(N/N=C2\C(=O)Nc3ccc(C(=O)NCc4ccncc4)cc32)cc1 | 4.76%
51 | CCn1c(-c2nonc2N)nc2cncc(C(=O)NCCNC)c21 | 2.2%
52 | COC(=O)Nc1nc2cc(Oc3ccc(NC(=O)Nc4ccccc4)cc3)ccc2[nH]1 | 1.19%
53 | COc1cc(Nc2ncc(-c3ccccc3)o2)cc(OC)c1 | 1.86%
54 | COc1ccc(-c2nn3ncccc3c2-c2ccnc(Nc3ccc(F)c(F)c3)n2)cc1 | 1.45%
55 | COc1c(C(N)=O)cc(-c2ccc(Cl)cc2)cc1-c1ccc(S(N)(=O)=O)cc1 | 0.45%
56 | Nc1ncnc2occ(-c3ccc(NC(=O)Nc4cc(C(F)(F)F)ccc4F)cc3)c12 | 0.43% and 1.7%
57 | CC1=C(C(=O)Nc2ccc3[nH]ncc3c2)C(c2ccc(F)cc2)N=C(c2ccc(C(F)(F)F)nc2)N1 (configuration not stated) | 0.35%
58 | CN1CCN(Cc2ccc(-c3cc4ncnc(Nc5ccc(OCc6cccc(F)c6)c(Cl)c5)c4s3)o2)CC1 | 1.62% and 1.87%
59 | N#Cc1ccc2c(-c3ccnc(NC4CC4)n3)c(-c3ccc(F)cc3)nn2c1 | 0.81%
60 | CNC(=O)c1ncccc1Nc1nc(Nc2cc3c(cc2OC)CCCN3C(=O)CN(C)C)nc2[nH]ccc12 | 2.04%
61 | Nc1nccc(-c2c(-c3ccc(F)cc3)ncn2C2CCNCC2)n1 | -0.05% and 0.87%
62 | c1cnn2ncc(-c3ccnc(NCCCN4CCOCC4)n3)c2c1 | 1.05%
